# Measured values published in PubChem BioAssay (EPA / NIEHS).
# Inconclusive results are not listed. Active and inactive are the calls of the source. Rule for the calls: active = hit-call score of the fitted dose curve at least 0.9, where 1 is the maximum; inconclusive = response in the unintended direction; inactive = score below 0.9.
# How the values were obtained:
# [1] = molecular target: D(1A) dopamine receptor (Homo sapiens) (UniProt P21728); experiment: NVS_GPCR_hDRD1: NovaScreen (NVS) G Protein-Coupled Receptor Assay for human Dopamine Receptor D1 (DRD1) (AID 2283269)
# How it was run: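 Radioligand displacement binding on membranes/protein extracted from HEK293 expressing human D1, cell-free; read 1 h after dosing by filter-based scintillation counting. Primary screen in duplicate at 25 uM, actives followed up in concentration series; signal loss versus DMSO baseline.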
# [2] = molecular target: Type-1 angiotensin II receptor (Homo sapiens) (UniProt P30556); experiment: NVS_GPCR_hAT1: NovaScreen (NVS) G Protein-Coupled Receptor Assay for human Angiotensin II receptor type 1 (AT1) (AID 2283263)
# How it was run: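 Membranes from KAN-TS cells; radioligand competitive displacement, 3 h, filtration and scintillation counting. Single-point duplicate screen at 25 uM, then concentration-response up to 50 uM for hits; loss of signal fitted versus DMSO.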
# [3] = molecular target: human Dopamine Receptor D2 (DRD2), DRD2 (gene 1813) (UniProt P14416); experiment: NVS_GPCR_hDRD2s: NovaScreen (NVS) G Protein-Coupled Receptor Assay for human Dopamine Receptor D2 (DRD2) (AID 2283266)
# How it was run: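 Radioligand displacement used human DRD2 membranes extracted from CHO cells and was read by filter-based scintillation counting after 1.5 hours. Primary screening was in duplicate at 25 uM. Loss of signal versus DMSO was fitted, with concentration series in follow-up.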
# [4] = molecular target: human Endothelin Receptor Type B (ETB), EDNRB (gene 1910) (UniProt P24530); experiment: NVS_GPCR_hETB: NovaScreen (NVS) G Protein-Coupled Receptor Assay for human Endothelin Receptor Type B (ETB) (AID 2283267)
# How it was run: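 Human astrocytoma cell membranes; radioligand competitive binding read by filter scintillation counting 4 hours after dosing. Single-concentration duplicate screen at 25 uM, then singleton concentration-response up to 50 uM; loss of signal versus DMSO.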
# [5] = molecular target: human Serotonin, 5-Hydroxytryptamine Receptor 5A (5HT5A), HTR5A (gene 3361) (UniProt P47898); experiment: NVS_GPCR_h5HT5A: NovaScreen (NVS) G Protein-Coupled Receptor Assay for human Serotonin, 5-Hydroxytryptamine Receptor 5A (5HT5A) (AID 2283251)
# How it was run: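 Cell-free radioligand displacement binding on HEK293-derived membrane protein, 1 h incubation, filter-based scintillation counting. Primary screen in duplicate at 25 uM, actives followed in concentration series; loss of signal fitted versus DMSO.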
# [6] = molecular target: human Adenosine A1 Receptor (AdoRA1), ADORA1 (gene 134) (UniProt P30542); experiment: NVS_GPCR_hAdoRA1: NovaScreen (NVS) G Protein-Coupled Receptor Assay for human Adenosine A1 Receptor (AdoRA1) (AID 2283254)
# How it was run: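 Radioligand binding was run on human cortical membranes, cell-free, with filter-based scintillation counting 1 h after dosing. The primary screen was duplicate at 25 uM, followed by concentration series. Signal loss versus DMSO was fitted positive-direction.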
# [7] = molecular target: human Serotonin, 5-Hydroxytryptamine Receptor 7 (5HT7), HTR7 (gene 3363) (UniProt P34969); experiment: NVS_GPCR_h5HT7: NovaScreen (NVS) G Protein-Coupled Receptor Assay for human Serotonin, 5-Hydroxytryptamine Receptor 7 (5HT7) (AID 2283255);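 note: hits reduce specific radioligand binding relative to DMSO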
# How it was run: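 Radioligand displacement on membranes from CHO cells expressing human 5HT7, 1 h incubation, filter-based scintillation counting. Primary screen used a single 25 uM concentration in duplicate; actives were followed up in concentration series.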
# [8] = molecular target: human Adenosine A2a Receptor (AdoRA2a), ADORA2A (gene 135) (UniProt P29274); experiment: NVS_GPCR_hAdoRA2a: NovaScreen (NVS) G Protein-Coupled Receptor Assay for human Adenosine A2a Receptor (AdoRA2a) (AID 2283256)
# How it was run: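 Radioligand displacement on HEK293-derived membrane protein, cell-free; filter-based scintillation counting 1.5 hours after dosing, loss of signal vs DMSO. Single-point duplicate screen at 25 uM, actives retested in concentration series.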
# [9] = molecular target: human Adrenergic, Beta 1 Receptor (Adrb1), ADRB1 (gene 153) (UniProt P08588); experiment: NVS_GPCR_hAdrb1: NovaScreen (NVS) G Protein-Coupled Receptor Assay for human Adrenergic, Beta 1 Receptor (Adrb1) (AID 2283258)
# How it was run: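 Cell-free radioligand displacement on receptor from human neuroepithelioma cells; 2 h after dosing, filter-based scintillation counting. Primary screen in duplicate at 25 uM, actives retested in concentration series; loss of signal vs DMSO baseline.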
# [10] = molecular target: human Adrenergic, Alpha 2c Receptor (Adra2C), ADRA2C (gene 152) (UniProt P18825); experiment: NVS_GPCR_hAdra2C: NovaScreen (NVS) G Protein-Coupled Receptor Assay for human Adrenergic, Alpha 2c Receptor (Adra2C) (AID 2283259)
# How it was run: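 Radioligand binding on Sf9-expressed receptor membranes, 1 h after chemical dosing, filter-based scintillation read-out. Loss of binding fitted positively versus DMSO; primary duplicate screen at 25 uM, actives retested in concentration series.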
# [11] = molecular target: human Histamine 1 Receptor (H1), HRH1 (gene 3269) (UniProt P35367); experiment: NVS_GPCR_hH1: NovaScreen (NVS) G Protein-Coupled Receptor Assay for human Histamine 1 Receptor (H1) (AID 2283268)
# How it was run: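 Cell-free radioligand displacement at human H1 receptor, 1 h, filter scintillation counting; primary screen 25 uM in duplicate, hits in concentration series; loss of binding fitted vs DMSO.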
# [12] = molecular target: human Adrenergic, Beta 3 Receptor (Adrb3), ADRB3 (gene 155) (UniProt P13945); experiment: NVS_GPCR_hAdrb3: NovaScreen (NVS) G Protein-Coupled Receptor Assay for human Adrenergic, Beta 3 Receptor (Adrb3) (AID 2283262)
# How it was run: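 Membranes from SK-N-MC cells pretreated with isoproterenol and 8-bromo-cAMP were used in a radioligand competitive displacement binding assay. Binding was read by filter-based scintillation counting 1 hour after dosing. Primary screening was in duplicate at 25 uM, with concentration series in follow-up.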
# [13] = molecular target: human Dopamine Receptor D4.4 (DRD4.4), DRD4 (gene 1815) (UniProt P21917); experiment: NVS_GPCR_hDRD4.4: NovaScreen (NVS) G Protein-Coupled Receptor Assay for human Dopamine Receptor D4.4 (DRD4.4) (AID 2283264)
# How it was run: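 Radioligand displacement on human DRD4.4 from CHO-derived membranes, 1 hour incubation, bound counts read by filtration and scintillation. Primary screen in duplicate at 25 uM; actives followed up in concentration series.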
# [14] = molecular target: human Serotonin, 5-Hydroxytryptamine Receptor 6 (5HT6), HTR6 (gene 3362) (UniProt P50406); experiment: NVS_GPCR_h5HT6: NovaScreen (NVS) G Protein-Coupled Receptor Assay for human Serotonin, 5-Hydroxytryptamine Receptor 6 (5HT6) (AID 2283253)
# How it was run: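 Radioligand binding to 5HT6 in HEK293-derived membranes, cell-free, 1 h after dosing; bound ligand measured by filter-based scintillation counting. Primary screen in duplicate at 25 uM; actives retested in concentration series.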
# Chain of human Adrenergic, Alpha 2c Receptor (Adra2C), ADRA2C (gene 152) (P18825 whole entry, looked up): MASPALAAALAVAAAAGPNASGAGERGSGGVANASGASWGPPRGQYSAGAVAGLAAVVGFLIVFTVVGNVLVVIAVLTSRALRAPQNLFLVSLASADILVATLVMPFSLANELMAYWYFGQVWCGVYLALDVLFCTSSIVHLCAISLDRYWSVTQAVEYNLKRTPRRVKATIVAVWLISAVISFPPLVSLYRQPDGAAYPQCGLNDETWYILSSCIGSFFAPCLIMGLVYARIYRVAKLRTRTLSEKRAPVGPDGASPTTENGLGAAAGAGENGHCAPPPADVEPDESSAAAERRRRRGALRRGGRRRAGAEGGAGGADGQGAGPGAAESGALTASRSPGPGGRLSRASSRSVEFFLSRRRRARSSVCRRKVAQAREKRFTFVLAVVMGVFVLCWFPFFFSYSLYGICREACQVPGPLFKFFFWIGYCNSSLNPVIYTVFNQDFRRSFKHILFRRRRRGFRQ
# Chain of human Serotonin, 5-Hydroxytryptamine Receptor 5A (5HT5A), HTR5A (gene 3361) (P47898 whole entry, looked up): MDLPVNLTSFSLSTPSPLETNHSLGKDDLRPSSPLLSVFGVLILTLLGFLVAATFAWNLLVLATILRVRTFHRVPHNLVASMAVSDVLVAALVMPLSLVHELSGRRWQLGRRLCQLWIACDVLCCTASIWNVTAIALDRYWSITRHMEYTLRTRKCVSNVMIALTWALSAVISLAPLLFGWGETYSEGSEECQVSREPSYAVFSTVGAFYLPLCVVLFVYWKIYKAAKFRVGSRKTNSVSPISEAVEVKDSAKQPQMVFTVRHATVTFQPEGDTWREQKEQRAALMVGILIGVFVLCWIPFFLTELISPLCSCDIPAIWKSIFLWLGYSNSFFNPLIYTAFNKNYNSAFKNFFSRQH
# Chain of human Adenosine A2a Receptor (AdoRA2a), ADORA2A (gene 135) (P29274 whole entry, looked up): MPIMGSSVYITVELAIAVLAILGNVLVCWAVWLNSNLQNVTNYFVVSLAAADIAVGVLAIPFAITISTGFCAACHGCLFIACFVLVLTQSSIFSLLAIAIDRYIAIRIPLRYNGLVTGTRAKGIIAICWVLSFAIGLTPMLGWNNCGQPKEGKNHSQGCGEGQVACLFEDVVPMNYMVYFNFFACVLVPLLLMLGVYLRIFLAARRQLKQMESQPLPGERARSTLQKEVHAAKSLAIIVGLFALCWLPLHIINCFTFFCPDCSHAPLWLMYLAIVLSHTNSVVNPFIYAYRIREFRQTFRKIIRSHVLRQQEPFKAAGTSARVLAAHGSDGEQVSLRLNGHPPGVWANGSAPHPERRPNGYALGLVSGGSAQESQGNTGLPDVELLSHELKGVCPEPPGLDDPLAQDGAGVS
# Chain of human Adenosine A1 Receptor (AdoRA1), ADORA1 (gene 134) (P30542 whole entry, looked up): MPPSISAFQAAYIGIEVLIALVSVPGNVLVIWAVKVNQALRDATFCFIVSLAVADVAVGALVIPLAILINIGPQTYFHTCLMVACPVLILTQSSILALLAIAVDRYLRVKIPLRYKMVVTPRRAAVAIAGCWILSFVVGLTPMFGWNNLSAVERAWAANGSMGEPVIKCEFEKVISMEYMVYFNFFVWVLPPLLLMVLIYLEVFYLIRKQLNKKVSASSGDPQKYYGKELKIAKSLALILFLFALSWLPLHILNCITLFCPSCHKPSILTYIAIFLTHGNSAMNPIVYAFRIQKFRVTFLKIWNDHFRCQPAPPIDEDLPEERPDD
# Chain of human Adrenergic, Beta 3 Receptor (Adrb3), ADRB3 (gene 155) (P13945 whole entry, looked up): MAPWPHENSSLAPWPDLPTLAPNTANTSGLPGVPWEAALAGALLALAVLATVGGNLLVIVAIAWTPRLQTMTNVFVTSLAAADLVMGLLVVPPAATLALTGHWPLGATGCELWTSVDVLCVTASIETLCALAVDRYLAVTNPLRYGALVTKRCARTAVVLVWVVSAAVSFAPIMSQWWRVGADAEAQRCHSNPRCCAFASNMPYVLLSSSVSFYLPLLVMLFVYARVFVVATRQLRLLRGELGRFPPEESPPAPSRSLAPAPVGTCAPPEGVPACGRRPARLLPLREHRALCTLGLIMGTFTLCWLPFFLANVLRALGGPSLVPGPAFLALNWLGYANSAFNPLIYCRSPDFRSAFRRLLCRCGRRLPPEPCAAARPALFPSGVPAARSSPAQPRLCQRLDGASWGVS
# Chain of human Dopamine Receptor D2 (DRD2), DRD2 (gene 1813) (P14416 whole entry, looked up): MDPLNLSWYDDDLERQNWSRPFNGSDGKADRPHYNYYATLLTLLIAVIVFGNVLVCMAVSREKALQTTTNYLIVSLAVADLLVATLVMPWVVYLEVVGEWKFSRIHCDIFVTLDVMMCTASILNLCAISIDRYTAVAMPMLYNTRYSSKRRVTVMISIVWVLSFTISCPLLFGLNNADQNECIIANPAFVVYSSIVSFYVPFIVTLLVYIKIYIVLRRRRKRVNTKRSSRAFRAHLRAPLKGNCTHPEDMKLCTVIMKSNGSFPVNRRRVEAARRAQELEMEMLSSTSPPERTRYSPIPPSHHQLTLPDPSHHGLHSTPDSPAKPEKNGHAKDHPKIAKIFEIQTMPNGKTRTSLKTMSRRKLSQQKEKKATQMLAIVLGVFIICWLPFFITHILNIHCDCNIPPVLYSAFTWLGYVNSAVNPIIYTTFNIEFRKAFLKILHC
# Chain of human Histamine 1 Receptor (H1), HRH1 (gene 3269) (P35367 whole entry, looked up): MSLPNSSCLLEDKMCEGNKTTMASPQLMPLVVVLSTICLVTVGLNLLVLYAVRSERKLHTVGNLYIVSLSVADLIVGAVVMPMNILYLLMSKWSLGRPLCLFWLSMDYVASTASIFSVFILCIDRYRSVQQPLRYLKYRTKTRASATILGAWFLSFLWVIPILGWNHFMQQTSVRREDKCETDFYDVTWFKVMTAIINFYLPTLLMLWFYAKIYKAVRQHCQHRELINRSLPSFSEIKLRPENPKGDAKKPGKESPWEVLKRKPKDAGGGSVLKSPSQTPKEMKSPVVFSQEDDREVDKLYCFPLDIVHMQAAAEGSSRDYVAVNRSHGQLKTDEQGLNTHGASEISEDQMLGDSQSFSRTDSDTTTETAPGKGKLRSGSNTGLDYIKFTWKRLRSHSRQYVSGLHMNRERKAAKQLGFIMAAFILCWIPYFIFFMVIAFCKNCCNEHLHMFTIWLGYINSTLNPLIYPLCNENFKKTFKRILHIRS
# Chain of human Serotonin, 5-Hydroxytryptamine Receptor 7 (5HT7), HTR7 (gene 3363) (P34969 whole entry, looked up): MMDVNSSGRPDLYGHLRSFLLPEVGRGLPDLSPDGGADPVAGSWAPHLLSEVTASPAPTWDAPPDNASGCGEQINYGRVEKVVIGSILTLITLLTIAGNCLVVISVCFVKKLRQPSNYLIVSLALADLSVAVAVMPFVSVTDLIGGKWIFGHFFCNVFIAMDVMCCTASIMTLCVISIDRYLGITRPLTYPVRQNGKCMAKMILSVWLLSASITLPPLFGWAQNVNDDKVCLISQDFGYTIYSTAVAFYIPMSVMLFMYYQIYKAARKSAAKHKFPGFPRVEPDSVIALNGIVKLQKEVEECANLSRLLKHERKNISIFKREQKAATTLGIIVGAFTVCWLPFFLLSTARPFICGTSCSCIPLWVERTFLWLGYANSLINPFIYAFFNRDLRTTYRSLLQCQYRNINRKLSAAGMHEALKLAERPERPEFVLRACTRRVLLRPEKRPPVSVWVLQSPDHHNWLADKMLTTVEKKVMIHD
# Chain of Type-1 angiotensin II receptor (Homo sapiens) (P30556 whole entry, looked up): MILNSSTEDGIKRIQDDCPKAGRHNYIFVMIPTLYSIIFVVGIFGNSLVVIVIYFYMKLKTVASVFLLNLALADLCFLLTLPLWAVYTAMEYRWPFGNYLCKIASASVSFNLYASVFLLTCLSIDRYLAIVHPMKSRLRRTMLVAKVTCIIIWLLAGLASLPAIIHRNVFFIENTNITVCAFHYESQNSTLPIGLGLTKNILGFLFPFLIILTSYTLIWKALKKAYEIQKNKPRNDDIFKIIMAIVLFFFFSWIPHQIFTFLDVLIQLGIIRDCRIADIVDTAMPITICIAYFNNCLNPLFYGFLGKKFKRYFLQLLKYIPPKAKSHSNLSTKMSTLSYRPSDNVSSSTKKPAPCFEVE
# Chain of human Serotonin, 5-Hydroxytryptamine Receptor 6 (5HT6), HTR6 (gene 3362) (P50406 whole entry, looked up): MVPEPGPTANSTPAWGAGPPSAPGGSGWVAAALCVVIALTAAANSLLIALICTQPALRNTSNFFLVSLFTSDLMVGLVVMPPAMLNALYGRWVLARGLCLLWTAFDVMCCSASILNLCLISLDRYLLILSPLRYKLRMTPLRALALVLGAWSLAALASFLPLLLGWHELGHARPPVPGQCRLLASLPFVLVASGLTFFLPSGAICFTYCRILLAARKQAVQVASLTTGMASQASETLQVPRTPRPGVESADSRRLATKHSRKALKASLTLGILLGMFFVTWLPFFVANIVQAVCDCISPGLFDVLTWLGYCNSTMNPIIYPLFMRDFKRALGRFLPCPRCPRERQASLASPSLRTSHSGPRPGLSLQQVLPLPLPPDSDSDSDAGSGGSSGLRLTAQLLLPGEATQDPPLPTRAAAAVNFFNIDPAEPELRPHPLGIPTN
# Chain of human Adrenergic, Beta 1 Receptor (Adrb1), ADRB1 (gene 153) (P08588 whole entry, looked up): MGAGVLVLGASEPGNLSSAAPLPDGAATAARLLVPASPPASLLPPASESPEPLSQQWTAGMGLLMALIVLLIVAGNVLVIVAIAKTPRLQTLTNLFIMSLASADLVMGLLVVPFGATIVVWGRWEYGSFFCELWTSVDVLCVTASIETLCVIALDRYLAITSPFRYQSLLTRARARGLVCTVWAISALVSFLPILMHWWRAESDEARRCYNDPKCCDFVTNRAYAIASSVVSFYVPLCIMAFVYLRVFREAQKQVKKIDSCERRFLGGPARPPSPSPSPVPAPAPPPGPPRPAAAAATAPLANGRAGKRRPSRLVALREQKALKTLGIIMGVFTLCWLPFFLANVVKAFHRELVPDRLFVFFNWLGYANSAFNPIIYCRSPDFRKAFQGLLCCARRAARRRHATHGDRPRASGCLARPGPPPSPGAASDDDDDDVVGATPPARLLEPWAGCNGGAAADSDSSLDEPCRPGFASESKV
structure (smiles),measurement,setting,value
CC1(C)NC(=O)N(c2ccc([N+](=O)[O-])c(C(F)(F)F)c2)C1=O,outcome,[1],inactive
O=C1CCC(C2CCCCC2)CC1,outcome,[2],inactive
same,outcome,[3],inactive
CCCCCc1ccc(N)cc1,outcome,[4],inactive
CCCCCCCCOC(=O)c1cc(O)c(O)c(O)c1,AC50,[5],25 µM (active)
same,AC50,[6],12.4 µM (active)
same,AC50,[7],17 µM (active)
same,AC50,[8],8.09 µM (active)
same,AC50,[9],22.6 µM (active)
same,AC50,[10],11.8 µM (active)
same,AC50,[3],25 µM (active)
same,AC50,[11],42.8 µM (active)
CN1C(=O)N(c2ccccc2Br)Cc2cnc(Nc3ccc4c(c3)OCC(CO)O4)nc21 (stereo not given),outcome,[5],inactive
same,outcome,[7],inactive
CC(O)CC(C)(C)O (stereo not given),AC50,[12],0.159 µM (active)
Cc1occc1C(=O)Nc1ccc(C(=O)N2CCC(F)(F)/C(=C\C(=O)N3CCC(N4CCCCC4)CC3)c3ccccc32)cc1,AC50,[6],3.24 µM (active)
same,AC50,[7],4.89 µM (active)
same,AC50,[8],2.33 µM (active)
same,AC50,[10],1.03 µM (active)
same,outcome,[12],inactive
same,AC50,[11],0.148 µM (active)
CCCCCCCCOc1ccc(C(=O)c2ccccc2)c(O)c1,outcome,[9],inactive
c1ccc(C[n+]2cccc3ccccc32)cc1,AC50,[11],13 µM (active)
Clc1cc(Cl)c2c(c1)N=C1CCCCCN1C2,AC50,[10],5.73 µM (active)
same,outcome,[12],inactive
same,AC50,[11],4.5 µM (active)
CCCCOC(=O)CC(CC(=O)OCCCC)(OC(C)=O)C(=O)OCCCC,outcome,[12],inactive
Oc1ccc2ccccc2c1,outcome,[6],inactive
same,outcome,[13],inactive
O=C(Nc1ccc(Cl)cc1)Nc1ccc(Cl)c(Cl)c1,outcome,[3],inactive
CO[C@H]1/C=C/O[C@@]2(C)Oc3c(C)c(O)c4c(O)c(c(/C=N/N5CCN(C)CC5)c(O)c4c3C2=O)NC(=O)/C(C)=C\C=C\[C@H](C)[C@H](O)[C@@H](C)[C@@H](O)[C@@H](C)[C@H](OC(C)=O)[C@@H]1C,outcome,[2],inactive
CCCCOC(=O)c1ccc(O)cc1,AC50,[6],11.7 µM (active)
C[C@]12CC[C@@H]3c4ccc(O)cc4CC[C@H]3[C@@H]1CC[C@H]2O,AC50,[14],25 µM (active)
CCN(Cc1cccc(S(=O)(=O)O)c1)c1ccc(C(=C2C=CC(=[N+](CC)Cc3cccc(S(=O)(=O)O)c3)C=C2)c2ccccc2S(=O)(=O)[O-])cc1,AC50,[7],10.3 µM (active)
Cc1cc2c(cc1C(F)(F)F)N(C(=O)Nc1ccc(Oc3cccnc3C)nc1)CC2,AC50,[5],4.76 µM (active)
same,AC50,[14],2.91 µM (active)
same,outcome,[7],inactive
same,AC50,[3],0.0486 µM (active)
O=c1c(-c2ccc(O)cc2)coc2cc(O)cc(O)c12,outcome,[6],inactive
same,AC50,[8],6.03 µM (active)
